Source: PubChem BioAssay (Tox21)
Where “and” joins values, the source holds several entries; their conditions need not be identical. Equal entries are not always repeated. Records with an inconclusive call do not appear. Some compounds were tested as several samples or in several runs, with calls that do not always agree. Calls of active or inactive are those of the source. The call rests on the fitted dose curve; in most records, active means well fitted curve in the direction sought with a large enough effect in the repeat runs; inconclusive means weak or mixed curves; inactive means no such curve, though single readings can be large; an effect the other way counts as inactive or inconclusive.

Key:
[1] = A CellTox Green Cytotoxicity Assay to monitor cytotoxicity in HepG2 cells - 0 hour (AID 1224882); further: nearly all actives have a fitted effect of over 35% in size
Outline: (§1)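 Cytotoxicity was tracked as dead-cell DNA fluorescence in HepG2 cells treated with test compounds at 37 C; each time-point value comes from one kinetic series spanning 0, 8, 16, 24, 32 and 40 h.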

[2] = A CellTox Green Cytotoxicity Assay to monitor cytotoxicity in HepG2 cells - 32 hour (AID 1224883); further: nearly all actives have a fitted effect of over 50% in size
Outline: as §1

[3] = A CellTox Green Cytotoxicity Assay to monitor cytotoxicity in HEK293 cells - 8 hour (AID 1224884); further: nearly all actives have a fitted effect of over 35% in size
Outline: (§2)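 Real-time, in one plate: 600 HEK293 cells/well with dead-cell DNA dye, pinned compound after 5 h, 37 C incubation over 40 h; viable cells give no appreciable fluorescence.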

[4] = qHTS RealTime-Glo MT Cell Viability Assay in HepG2 cells - 16 hour (AID 1224885); further: nearly all actives have a fitted effect of over 50% in size
Outline: (§3)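 Real-time, nonlytic viability: 600 HepG2 cells/well mixed with NanoLuc enzyme plus prosubstrate; 5 h settle, compound (DMSO) added by pintool; luminescence monitored over 40 h at 37 C.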

[5] = qHTS RealTime-Glo MT Cell Viability Assay in HEK293 cells - 24 hour (AID 1224886); further: nearly all actives have a fitted effect of over 50% in size; on activity change, negative = cytotoxicity: top concentration of the series differs between compounds
Outline: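 Cells + reagent dispensed (600 cells/well, HEK293) → 5 h at 37 C/5% CO2 → 23 nL compound in DMSO pinned → 40 h at 37 C → luminescence read at 0, 8, 16, 24, 32, 40 h.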

[6] = qHTS RealTime-Glo MT Cell Viability Assay in HEK293 cells - 8 hour (AID 1224887); further: nearly all actives have a fitted effect of over 50% in size; on activity change, negative = cytotoxicity: top concentration of the series differs between compounds
Outline: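 Kinetic, non-lysing viability readout. Seed HEK293 (600/well) with reagent, incubate 5 h at 37 C/5% CO2, pin 23 nL compound in DMSO, incubate at 37 C, read luminescence at 0, 8, 16, 24, 32, 40 h.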

[7] = A CellTox Green Cytotoxicity Assay to monitor cytotoxicity in HEK293 cells - 16 hour (AID 1224888); further: nearly all actives have a fitted effect of over 35% in size
Outline: as §2

[8] = qHTS RealTime-Glo MT Cell Viability Assay in HepG2 cells - 0 hour (AID 1224889); further: nearly all actives have a fitted effect of over 50% in size
Outline: as §3

[9] = qHTS assay to identify small molecule antagonists of the estrogen receptor alpha (ER-alpha) signaling pathway using the BG1 cell line in the presence of 0.1 nM 17-beta-estradiol - cell viability counter screen (AID 1259241); further: nearly all actives have a fitted effect of over 40% in size
Outline: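 Cytotoxicity counter-screen: live-cell protease activity measured by fluorescence (30 min reagent step) in the same wells. Cells were VM7Luc4E2 with endogenous ER-alpha and ERE-driven luciferase, treated 22 hr at 37C alongside 0.1 nM 17beta-estradiol final.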

[10] = A CellTox Green Cytotoxicity Assay to monitor cytotoxicity in HepG2 cells - 8 hour (AID 1224890); further: nearly all actives have a fitted effect of over 45% in size
Outline: as §1
On the % scale 0 is the no-effect control and ±100 the full control effect; potency means the concentration at half of the fitted maximal effect.

c1ccc2c(c1)[nH]c1cnccc12
inactive: Potency [1] | Potency [2] | Potency [3] | Potency [4] | Potency [5] | Potency [6] | Potency [7] | Potency [8] | Potency [9]

S=C=Nc1cccc2ccccc12
inactive: Potency [1] | Potency [2] | Potency [3] | Potency [4] | Potency [5] | Potency [7] | Potency [8] | Potency [10]
active: Potency [6] 21.7 µM | Potency [9] 30.3 µM

CS(=O)(=O)c1ccc(C(=O)C2C(=O)CCCC2=O)c([N+](=O)[O-])c1
inactive: Potency [4] | Potency [8] | Potency [9]
active: Potency [1] 39.6 µM | Potency [2] 44.4 µM | Potency [3] 44.4 µM | Potency [5] 25 µM | Potency [6] 21.4 µM | Potency [7] 44.4 µM

FC(F)(F)c1cccc(C2=CCN(CCc3ccc4ccccc4c3)CC2)c1
inactive: Potency [1] | Potency [2] | Potency [3] | Potency [4] | Potency [5] | Potency [6] | Potency [7] | Potency [8] | Potency [10]

Brc1c(Br)c(Br)c(Oc2c(Br)c(Br)c(Br)c(Br)c2Br)c(Br)c1Br
inactive: cytotoxicity [1] -0.0157% [at 15.8 µM] | cytotoxicity increase [2] 0.162% [at 15.8 µM] | cytotoxicity increase [3] -3.68% [at 15.8 µM] | activity change, negative = cytotoxic [4] 1.53% [at 15.8 µM] | activity change, negative = cytotoxicity [5] -0.0351% [at 15.8 µM] | activity change, negative = cytotoxicity [6] 4.64% [at 15.8 µM] | activity change [7] -4.12% [at 15.8 µM, stronger effect = higher value] | activity change, negative = cytotoxicity [8] 13.9% [at 15.8 µM] | cytotoxicity increase [10] -0.348% [at 15.8 µM]

CC(=O)Nc1ccc2c(c1)Cc1ccccc1-2
inactive: Potency [1] | Potency [2] | Potency [3] | Potency [4] | Potency [5] | Potency [6] | Potency [7] | Potency [8] | Potency [10]

CC(C)C(=O)Cl
inactive: Potency [1] | Potency [2] | Potency [3] | Potency [4] | Potency [5] | Potency [6] | Potency [7] | Potency [8] | Potency [9]

C[As+](C)(C)CC(=O)[O-]
inactive: Potency [1] | Potency [2] | Potency [3] | Potency [4] | Potency [5] | Potency [6] | Potency [7] | Potency [8] | Potency [10] | Potency [9]

Nc1c(Oc2ccccc2)cc(O)c2c1C(=O)c1ccccc1C2=O
inactive: Potency [1] | Potency [2] | Potency [3] | Potency [4] | Potency [7] | Potency [8] | Potency [10]
active: Potency [5] 21.3 µM | Potency [6] 10.7 µM

CN(C)CCc1c[nH]c2ccc(O)cc12
inactive: Potency [1] | Potency [2] | Potency [3] | Potency [4] | Potency [5] | Potency [6] | Potency [7] | Potency [8] | Potency [10] | Potency [9]

COc1ccc(OC)c(CC(C)N)c1 (stereo not drawn)
inactive: Potency [1] | Potency [2] | Potency [3] | Potency [4] | Potency [5] | Potency [6] | Potency [7] | Potency [8] | Potency [10] | Potency [9]

CC(c1ccc(O)cc1)c1ccc(O)cc1
inactive: Potency [1] | Potency [2] | Potency [3] | Potency [4] | Potency [6] | Potency [7] | Potency [8] | Potency [10] | Potency [9]
45.9 µM (active) and inactive: Potency [5]

Cc1ccc(C(=O)Cl)cc1
inactive: Potency [1] | Potency [2] | Potency [3] | Potency [4] | Potency [5] | Potency [6] | Potency [7] | Potency [8] | Potency [10]

C[CH2][Hg][N]1C(=O)C2C(C1=O)C1(Cl)C(Cl)=C(Cl)C2(Cl)C1(Cl)Cl (stereo not drawn)
active: Potency [2] 8.27 µM | Potency [3] 4.65 µM | Potency [4] 6.57 µM | Potency [5] 2.33 µM | Potency [6] 3.69 µM | Potency [7] 4.65 µM | Potency [10] 8.27 µM | Potency [9] 13 µM
inactive: cytotoxicity [1] 1.33% [at 15.8 µM] | activity change, negative = cytotoxicity [8] -6.6% [at 15.8 µM]

COP(=O)(CCC(=O)NCO)OC
inactive: Potency [1] | Potency [2] | Potency [3] | Potency [4] | Potency [5] | Potency [6] | Potency [7] | Potency [8] | Potency [9]

CCCN(CC)CC1COC2(CCC(C(C)(C)C)CC2)O1 (stereo not drawn)
inactive: Potency [1] | Potency [2] | Potency [3] | Potency [4] | Potency [5] | Potency [6] | Potency [7] | Potency [8] | Potency [10] | Potency [9]

OC(Cc1ccccc1Cl)(Cn1cncn1)C1(Cl)CC1 (stereo not drawn)
inactive: Potency [1] | Potency [2] | Potency [3] | Potency [4] | Potency [7] | Potency [10] | Potency [9]
active: Potency [5] 54.9 µM | Potency [8] 24.5 µM

C[C@@H]1O[C@@H](O[C@@H]2C=C3CC[C@@H]4[C@H](CC[C@]5(C)[C@@H](c6ccc(=O)oc6)CC[C@]45O)[C@@]3(C)CC2)[C@H](O)[C@H](O)[C@H]1O
inactive: Potency [1] | Potency [2] | Potency [3] | Potency [4] | Potency [6] | Potency [8] | Potency [10] | Potency [9]
active: Potency [5] 0.0301 µM

C=CC(=O)N(C)C
inactive: Potency [1] | Potency [2] | Potency [3] | Potency [4] | Potency [5] | Potency [8] | Potency [10] | Potency [9]

Clc1ccc(COC(Cn2ccnc2)c2ccc(Cl)cc2Cl)cc1 (stereo not drawn)
inactive and 54.7 µM (active): Potency [10]
active: Potency [2] 45.7 µM and 54.7 µM and 15.1 µM | Potency [4] 43.5 µM | Potency [5] 18.2 µM and 21.8 µM | Potency [6] 20.4 µM and 21.8 µM
inactive: Potency [1] | Potency [3] | Potency [8] | Potency [9]

CCCCCCCCCCCCBr
inactive: Potency [1] | Potency [2] | Potency [3] | Potency [4] | Potency [5] | Potency [6] | Potency [8] | Potency [10]

CC(=[OH+])/C=C(/C)[O-].CC(=[OH+])/C=C(\C)[O-].CC(=[OH+])/C=C(\C)[O-].[Fe]
inactive: Potency [1] | Potency [2] | Potency [3] | Potency [4] | Potency [5] | Potency [7] | Potency [8] | Potency [10] | Potency [9]
